# The supplement of paper PMC11417369
# ± gives the standard deviation of the averaged measurements. Whole data set: some 25,000 sequences, median “ln(normalized median fluorescence intensity)” near 8.6, cut for the highest 2% near 10. The list comes from a sample in which the highest values are over-represented; it also holds similar and randomly drawn sequences.
# Tested on: PfAP2-EXP AP2 domain (GST-tagged)
# Assay: gcPBM binding intensity (ln(normalized median fluorescence intensity)); higher = stronger DNA binding
# How it was run: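 Probes on an Agilent 4 × 180k array were primer-extended, double-stranded and 36 bp long, taken from intergenic genomic regions, with negative controls added. GST-tagged P. falciparum DNA-binding domains from E. coli, about 25 μg on average, were applied to the array for 1 h in 1× PBS containing 1% milk, 0.2 mg/ml BSA, 0.5% salmon testes DNA and 0.03% Triton X-100. Binding intensity, obtained after Alexa488 anti-GST antibody detection and a 488 nm scan, is the highest Masliner-normalised natural-log median intensity across replicate spots of either probe orientation.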
row,Sequence,gcPBM binding intensity (ln)
1,TGAATAATATACATACGTACATACATATATATAATA [XGTACX_site1302],8.32 ± 0.3
2,AATTTTTTATTAAACACACAAACATATATATATATA [CACACA_site1937],9.94 ± 0.35
3,ATATATATATATAATAGTACATATATTTTGAAAGAT [XGTACX_site5800],9.75 ± 0.27
4,CTTAATATTCTTTAAAGTACACAAAATAAGAATATA [XGTACX_site5489],8.87 ± 0.59
5,TTTTTTTATTATTAAAGTACTAAAAAATGAAAACTG [XGTACX_site6758],8.26 ± 0.18
6,ATAAATATAGGACACACACACATATTATATATATAT [CACACA_site5658],9.65 ± 0.12
7,AACTTTTAGAAGAACACACACATATAGATTATGACC [CACACA_site6256],8.8 ± 0.26
8,TTTTTTTTTTTTTTATGTACATATATATATTTTATT [XGTACX_site6915],8.61 ± 0.6
9,TATATATATATATGTACACACACACCGATAAATAAA [CACACA_site8041],10.21 ± 0.085
10,AATATAACTTAGAATTGTACATAAAAAAAAATATAT [XGTACX_site3313],8.68 ± 0.35
11,CATATATATATATATTGTACAAGATTGTTTTTTTAT [XGTACX_site3913],8.76 ± 0.35
12,TTATATATTTTTATGTGTACTTATATATATATATAT [XGTACX_site6211],10 ± 0.13
13,TTGCATTGATCAAACATACACACATGGTTAATAAAA [CACACA_site2084],8.64 ± 0.47
14,ATATATATATATATATGTACATAGAGAAGTATCTTT [XGTACX_site4737],10.4 ± 0.17
15,CAAGGAACCGGACACACACACATAAATGTATTTATA [CACACA_site4574],8.46 ± 0.5
16,CTGAAGAAACTACAACGTACAAAATATGTATATATT [XGTACX_site3779],8.55 ± 0.4
17,TATAACAAAATATTCACACATATAAGTAAATAAAGG [CACACA_site5777],8.73 ± 0.28
18,AGAATAAAAAGGAACACACACACACGCATATAAATA [CACACA_site7659],9.01 ± 0.55
19,AAATAAAATAAAAACATGCACACTTTATTTTTTTTA [CACACA_site2800],8.49 ± 0.26
20,ATAACACAAAATTGTTGTACACGTGTTAATAAGTGA [XGTACX_site4452],9.12 ± 0.33
21,AATACATACATACATACATGCATATATATATATATA [TGCATGCA_site462],10.2 ± 0.14
22,TAATTTCTTATGTATTGTACATATAATATATGATAT [XGTACX_site4898],8.52 ± 0.41
23,TCAAAAAAGACACACCGTACATACTATTTGGACAGG [XGTACX_site7699],8.51 ± 0.36

row,Sequence,gcPBM binding intensity (ln)
1,TAATTTTAAATATCTTCACACATTATATTTTTATAT [CACACA_site5411],8.34 ± 0.42
2,TTTTTTTTTTTTTTTTGTACATATACATATATATAT [XGTACX_site1981],9.3 ± 0.11
3,TTCCCCCCCAGACACACACACACATACATACCACAT [CACACA_site2305],10.5 ± 0.24
4,AAATGTACAGGACGCACACACATATATATATATATA [CACACA_site3674],10.4 ± 0.81
5,AAAAAAAAAAAAAACACACACATATATATATATATA [CACACA_site1891],10.2 ± 0.3
6,AGTTGGATACGAAGATGTACAATAATAATAATTAAG [XGTACX_site3561],8.9 ± 0.35
7,TTATATAACACGGGGAGGACACAAGAAATAAAGAGC [XGTACX_site2148],9.13 ± 0.29
8,TATTATAAATAAATAGAAAAAAAAATGATAAATGGA [CACACA_negctrl_site865],8.62 ± 0.42
9,AAAAAAAAAAAAAAGCGTACAAATAAAATATATTTA [XGTACX_site7195],8.52 ± 0.49
10,GGTATATATTTATAATGTACATATTCATATATATAA [XGTACX_site3291],8.45 ± 0.39
11,AAAAAAAAAAAAAATACACACATATATAAATAAATA [CACACA_site6459],8.31 ± 0.45
12,CAACATTTGAAACACACACACATACAAACAAACAAA [CACACA_site3306],8.89 ± 0.47
13,GAAAAAAAAAAAAAAAAACACACGGTACATTCAAAG [CACACA_site303],8.5 ± 0.58
14,TATTGCCCGAAACACACACACATATATATATATATA [CACACA_site2491],10.3 ± 0.2
15,TATATATATATATATTGTACTTTATATGTTCTTATA [XGTACX_site7545],10.3 ± 0.11
16,TACAGATAAAAGTACACACACACACCGATATATATA [CACACA_site4675],8.86 ± 0.38
17,TTTTCATTTTTCTTTACACACATATATTTATTTATA [CACACA_site7119],8.94 ± 0.4
18,AATACATATAATACAACACACAAGTAATATAAACCT [CACACA_site3597],8.87 ± 0.53
19,AAATAATATATGAATGCACACAGTAAAAATTAAAGA [CACACA_site2252],8.94 ± 0.35
20,AAAAAACAAAAACACACACACACATATATATATATA [CACACA_site3654],9.94 ± 0.36
21,AAAAATGGTGTTAACACACACATATATATATATATA [CACACA_site571],10.2 ± 0.17
22,TTTTTTTTTTTTAATACACACATATATATATTTATT [CACACA_site3994],8.38 ± 0.42
23,TAACATATTTTTAATACACACTTAAAAAAGTACTTA [CACACA_site4875],8.31 ± 0.34

row,Sequence,gcPBM binding intensity (ln)
1,TATACAGACAGACACACACACATATATATATATATA [CACACA_site1734],10.1 ± 0.42
2,TATATATATATATATTGTACTGAACGTTTTTTTTTG [XGTACX_site8060],10.2 ± 0.39
3,ATCATGTTATATACATGTACATATATATATATATAA [XGTACX_site609],8.51 ± 0.4
4,ATGGAATAATCACGTACACACAAGAAAAAAAAAAAT [CACACA_site527],8.8 ± 0.56
5,TATATATATATATATTGTACATATTAATATTAGAAA [XGTACX_site8923],10.1 ± 0.39
6,ATAAATATCATATATATACACACGTAATACATAATA [CACACA_site4001],8.4 ± 0.44
7,TATATATTTATATATGCATGTACATTTTTATTTATT [TGCATGCA_site1048],8.82 ± 0.25
8,ACCCTATATGTAACTACACACCGCATATTGTTTACT [CACACA_site3071],9.19 ± 0.43
9,TTTTTATTTATATGATACTTATATATATATATATAT [CACACA_negctrl_site462],10.2 ± 0.16
10,TTTTTTCTTTCTTTCAAACACACATTAATTTTATTC [CACACA_site2733],8.66 ± 0.49
11,TTTTTTTTTTTTTTTTTTTTCATTCAATTATATTTA [CACACA_negctrl_site712],8.04 ± 0.33
12,TACAAAAGCGATACGGCACACATTTCCTGTTTAAAT [CACACA_site2746],8.74 ± 0.33
13,CAAAGTATTATGATTACACACATGTGCTTTTTTCTT [CACACA_site163],8.57 ± 0.42
14,TTAAAAATAATATTATGTACTAAGAATAAATATATA [XGTACX_site3100],8.34 ± 0.43
15,AAGAAAAGTAAATATGCATGTAGGGTAGGTTATTTT [TGCATGCA_site46],8.94 ± 0.23
16,TACAATTTTTTAAATGCACACAAAAGGAATAAATAA [CACACA_site8075],8.78 ± 0.16
17,TATGTACAAATATGTACACACACACCGATATATATA [CACACA_site4487],8.76 ± 0.18
18,TATTATAGTATATATTGTACATATATATATTTTTTA [XGTACX_site8831],8.35 ± 0.37
19,GAAATGTGATAATATACACACACGCATATATATATA [CACACA_site4332],9.86 ± 0.3
20,GGGGACGCGGGTGGGGGTACTCACACTATGCAAAAT [XGTACX_site7745],10.3 ± 0.4
21,CTAACAACCAAACGCACACACACAAAAAAAAAAATA [CACACA_site400],8.48 ± 0.42
22,AAAAAAAAAATACATACACACACACCCACCCATATA [CACACA_site9187],9.14 ± 0.54
23,ATATATATATATATATGTACTAAATATTCATCCTTA [XGTACX_site6039],10.2 ± 0.3

row,Sequence,gcPBM binding intensity (ln)
1,CATATAATAAATAATACACACATATTGTAAATATAT [CACACA_site5734],8.43 ± 0.44
2,TATATACATTTATGTACACACACATATATGTATATT [CACACA_site8971],8.59 ± 0.34
3,TACACATACAGACATACACACATACACATATACACA [CACACA_site6918],8.66 ± 0.38
4,AATATATACATATATTGTACATATAGTTTCTTGCAT [XGTACX_site7871],8.61 ± 0.33
5,GAATATTAAACAAACACACACACATATATTTATATA [CACACA_site7563],8.63 ± 0.42
6,TATATGGAGAGATATGCACACTGTATGAATGCCCCC [CACACA_site8853],10.3 ± 0.33
7,TGACCTGTTCAGGTAACACACATATAAACACATACA [CACACA_site4186],8.8 ± 0.43
8,TATATAGTTTATATTTGTACATATAGACATTTATAA [XGTACX_site6414],8.23 ± 0.3
9,AAAAAAAAAAAAAAAAGTACATATATTATATATATA [XGTACX_site2983],8.9 ± 0.099
10,TAAAAAATTATATTCACACACATACACATATATATA [CACACA_site545],8.54 ± 0.43
11,GAAAAAAAAAAAAATACACACAAATTGGTATATAAT [CACACA_site4369],8.41 ± 0.39
12,TAAGGTAGTTCTGTATCACACACATATATATATATA [CACACA_site8693],10.1 ± 0.26
13,TTATAAATGTAACGATGTACTTTTAAAAGTTTCCTT [XGTACX_site109],8.36 ± 0.38
14,AAAAAAAAAAAACACACACACACACCCAAATATATA [CACACA_site150],8.49 ± 0.61
15,TTTTGTTTGTTCGTGACTACATTATGTTGTAAATAC [CACACA_negctrl_site604],8.78 ± 0.38
16,TATATATATACATATTGTACATGTGTATATTTTTTT [XGTACX_site361],8.93 ± 0.042
17,TCATAAAAGATTAAGTGTACATGTGCTACTCTTATA [XGTACX_site6255],8.34 ± 0.25
18,TATATATATATATATACACACATATACATATTGTTT [CACACA_site3499],10.2 ± 0.32
19,GTTTGTATGTCCAAATGTACATATGATTTTATGAAA [XGTACX_site6595],8.72 ± 0.28
20,TATATATTAAAAATAGTGCAAAATAATATATATATA [GTGCAC_site9716],9.845 ± 0.049
21,TATATATATAGACACACACACACATATATATATATA [CACACA_site9366],10.1 ± 0.42
22,ATTATATAATAATGCATGCACCTTATTTTCATTTCA [GTGCAC_site9922],9.99 ± 0.19
